# Screening data (PubChem)
# Most compounds without a hit are left out; they make up all but 2.2% or so of the library.
# LGR2 antag: inhibitors of bursicon-induced LGR2 CRE-luciferase signal, primary screen, cell-based, HEK293, CRE-luciferase reporter, bursicon stimulation | bursicon-stimulated, 4 h | inhibition, % at 9.99 µM | 0.35% of 380,000 active | AID 720647, 2013;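 active means drop in luminescence signal, shown as inhibition above about 50% in the replicate tests, limit read from the data, passing the limit was not always enough; inconclusive means probably only some replicates passing the limit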;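 further: agonist challenge used bursicon conditioned medium at about half maximal strength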
# Shn3 inh set2: reduction of Shn3 3'UTR firefly luciferase signal, primary screen, Schnurri-3 inhibitor project, cell-based, Clone20 osteoblasts, set 2 | Clone20 osteoblast Shn3 3'UTR firefly luciferase, 24 h | inhibition, % at 12.5 µM | 0.52% of 360,000 active;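 active means mean inhibition of at least 75% with every replicate also reaching 75%; inconclusive means mean inhibition at least 75% but some replicate below; inactive means mean inhibition below 75%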;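 further: 0% = median of neutral control wells and 100% = pilot-screen positive control compound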
# PAX8 inh HTS: inhibitors of PAX8-driven TPO luciferase reporter, primary screen, RMG-I cells, single concentration; SteadyGlo, 24 h; inhibition, % at 12.6 µM; 1.2% of 360,000 active; AID 652154, 2013;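 active means mean replicate inhibition at least 60% with every replicate also reaching 60%; inconclusive means only one of the two criteria is met; inactive means mean below 60% and not all replicates reaching 60%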;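 further: luciferase light reporting Pax8 driven TPO promoter activity; plate controls were median of neutral control wells for no effect and mitoxantrone controls for full effect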
# EWS-Fli inh: EWS/Fli-driven NR0B1 reporter inhibitors, primary screen, A673 cells, NR0B1 luciferase, luminescence, MLPCN library. AID 651661, 2012. inhibition, % at 12.6 µM. 0.67% of 350,000 active. viability-normalised;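 active means mean inhibition of at least 50% after viability correction, with every replicate also passing that limit; inconclusive means mean reaches 50% but only one of two replicates passes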;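 further: firefly luciferase signal divided by Alamar Blue viability fluorescence both relative to DMSO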
# EBV LMP1 NFkB: EBV LMP1-driven NF-kappaB luciferase reporter inhibitors, primary screen, cell-based, luminescence, single point | LMP1-induced NF-kappaB luciferase reporter cells | AID 504558, 2011 | 0.69% of 350,000 active | inhibition, % at 12.5 µM; in the data active means inhibition above about 41%; inconclusive means no clear call, values can overlap the other calls;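 further: 0% = neutral control wells and 100% = reference inhibitor control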
# TRPM1 prom inh: inhibitors of MITF-dependent TRPM1 promoter reporter, primary screen, cell-based, SK-MEL-5, single point, luciferase. inhibition, % at 12.5 µM. SK-MEL-5 TRPM1 promoter luciferase, 24 h. 0.83% of 330,000 active;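 active means mean inhibition across replicates of 60% or more, whatever share of single replicates reaches that level; inconclusive means some that reach 60%, reason not given; inactive means mean inhibition across replicates below 60%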
# The depositor's hits bear a star; ? = inconclusive; · = no result shown.
SMILES,LGR2 antag,Shn3 inh set2,PAX8 inh HTS,EWS-Fli inh,EBV LMP1 NFkB,TRPM1 prom inh
C#CCOCCOCCOCCNc1nc(N2CCN(C(=O)CCCCCCCCCCNC(=O)[C@H]([C@@H](C)CC)n3cc(CCCCN=C(N)N)nn3)CC2)nc(N2CCN(C(=O)CCCCCCCCCCNC(=O)[C@H](CO)n3cc(CCCCCN)nn3)CC2)n1,·,29.0,·,·,3.0,85.2*
CCN1CCN(Cc2ccc(NC(=O)c3ccc(C)c(NC(=O)c4cccc(-c5cn[nH]c(=O)c5)c4)c3)cc2C(F)(F)F)CC1,·,7.0,·,·,60.9*,19.4
CCOc1cc(C=C(C(=O)OC)C(=O)OC)ccc1OCc1ccc([N+](=O)[O-])cc1,·,95.8*,·,·,10.0,57.5
O=C(OCn1ncc(Br)c(Br)c1=O)c1ccccc1Cl,27.4,96.7*,·,·,14.0,88.8*
COc1cc(NC(=O)c2ccc([N+](=O)[O-])o2)ccc1NC(=O)c1cccs1,17.7,70.8,59.1,0.9,-72.6,87.1*
NC(=S)n1[nH]c(-c2ccc([N+](=O)[O-])cc2)c(N=Nc2ccccc2[N+](=O)[O-])c1=O,1.2,9.4,-11.0,-10.3,-2.3,7.9
C[C@@H]1CN([C@H](C)CO)C(=O)c2cc(NC(=O)Nc3cccc4ccccc34)ccc2O[C@@H]1CN(C)CC1CCCCC1,10.2,·,·,70.3*,·,·
COC(=O)c1ccc(/C=N/Nc2nc(C)c(C)s2)cc1,·,·,-114.2,-102.3,-42.7,-84.3
CN(C)c1ccc(NC(=O)c2cnsn2)cc1,70.6*,11.3,-8.1,21.5,33.5,3.4
O=C(C[C@@H]1CC[C@H]2[C@@H](COC[C@H](O)CN2C(=O)Nc2cccc(Cl)c2)O1)NCCCN1CCOCC1,-1.7,·,-1.9,-11.0,·,·
C[C@@H]1CN([C@@H](C)CO)C(=O)c2cc(NS(=O)(=O)c3ccc(Cl)cc3)ccc2O[C@@H]1CN(C)Cc1ccc(-c2ccccc2)cc1,-13.6,·,·,6.0,·,·
C[C@@H]1CN([C@@H](C)CO)C(=O)c2cccc(NC(=O)NC3CCCCC3)c2O[C@H]1CN(C)C(=O)NC1CCCCC1,-2.5,·,·,-10.8,·,·
CCC(C)Oc1cc(-c2ccnc(Nc3cccc(Cl)c3)n2)ccn1 (configuration not stated),83.6*,-31.2,-83.5,25.4,-105.0,20.2
C[C@H](CO)N1C[C@H](C)[C@@H](CN(C)C)Oc2cc(C#CC3CC3)ccc2S1(=O)=O,1.1,·,·,3.0,·,·
O=C(/C=C/c1ccc(Cl)cc1)c1cccnc1,·,-12.2,·,·,2.0,3.3
COc1ccc2[nH]c(C(=O)N/N=C/c3ccc(O)cc3O)cc2c1,9.5,89.1*,84.9*,14.9,39.9,58.9
C[C@H]1CN([C@@H](C)CO)C(=O)Cc2cc(NC(=O)CCCN(C)C)ccc2O[C@@H]1CN(C)S(=O)(=O)c1cn(C)cn1,0.8,·,-19.1,-14.4,·,·
COc1cc(NS(C)(=O)=O)ccc1Nc1c2ccccc2nc2ccccc12,-6.8,91.7*,70.6*,57.6*,57.4*,78.5*
CN(C[C@@H]1N[C@H](CO)[C@H]1c1ccccc1)C(=O)c1ccccn1,10.6,·,-19.9,3.4,·,·
C[C@@H]1CN([C@@H](C)CO)S(=O)(=O)c2ccc(C#Cc3ccncc3)cc2O[C@@H]1CN(C)C(=O)Nc1ccc2c(c1)OCO2,-6.7,·,-20.6,-13.0,·,·
Clc1nnc(N/N=C/c2ccccc2)c2ccccc12,-46.4,-62.0,·,·,-15.5,-11.1
O=C(CSc1nc2c(c(=O)n1-c1ccc(F)cc1)SCC2)Nc1ccc2c(c1)OCO2,·,-4.8,·,·,0.4,1.7
Cc1cc(SCC(=O)N/N=C/c2ccc(O)cc2O)c(C)cc1Br,37.6,92.6*,29.8,·,37.8,23.5
Cc1ccccc1OCC(O)Cn1c2ccccc2c2ccccc21 (configuration not stated),6.6,5.2,·,-2.4,-5.7,-9.7
CCOc1cc(/C=C2\CN(C)C/C(=C\c3ccc(O)c(OCC)c3)C2=O)ccc1O,3.5,96.1*,5.2,52.6*,-109.4,102.5*
SMILES,LGR2 antag,Shn3 inh set2,PAX8 inh HTS,EWS-Fli inh,EBV LMP1 NFkB,TRPM1 prom inh
CC1CCC(C(C)C)C(OC(=O)COC(=O)c2cccn2C)C1 (configuration not stated),·,-4.0,·,·,4.9,0.5
CCCNS(=O)(=O)c1ccc(CCC(=O)NCc2ccco2)cc1,·,9.6,15.4,·,-22.1,0.3
Cc1noc(C)c1S(=O)(=O)Nc1ccc2c(c1)C(=O)N([C@@H](C)CO)C[C@H](C)[C@H](CN(C)S(=O)(=O)c1cccs1)O2,-3.8,·,0.3,-8.8,·,·
COc1cccc(S(=O)(=O)N2CCCCN3[C@@H](CO)[C@H](c4ccc(C#CC(C)C)cc4)[C@@H]3C2)c1,4.3,·,65.4*,13.7,·,·
CC(C)CC#Cc1cnc2c(c1)C(=O)N([C@@H](C)CO)C[C@H](C)[C@@H](CN(C)Cc1cncnc1)O2,-1.6,·,·,2.7,·,·
O=[N+]([O-])c1cccc(C=NNc2ccc3ccccc3n2)c1O,81.3*,72.3,-94.4,27.7,11.6,79.0*
C[C@H](CO)N1C[C@H](C)[C@@H](CN(C)CC2CCCCC2)OCCCC[C@H](C)Oc2ccc(NC(=O)Nc3ccc(C(F)(F)F)cc3)cc2C1=O,-2.8,·,14.1,60.3*,·,·
COc1cc(N2C(=O)C=CC2=O)ccc1N1C(=O)C=CC1=O,·,97.6*,115.4*,60.4*,48.8*,73.8*
CN(C)CCCN(C(=O)CCOc1ccccc1)c1nc2ccc(F)cc2s1,10.6,-15.6,85.8*,9.3,24.1,8.6
O=[N+]([O-])c1cc(S(=O)(=O)Oc2ccccc2)ccc1Cl,68.0*,46.2,10.1,22.0,-1.4,87.0*
O=C(Nc1nc2ccccc2[nH]1)c1ccc(OC(F)F)cc1,36.9,11.5,-87.6,37.7,-2.1,1.0
O=C(CCN1C(=O)/C(=C/c2cccs2)SC1=S)N1CCCCC1,6.7,8.6,69.5*,10.8,6.5,7.4
